# Assay results published in article PMC4552634, “A New Set of Chemical Starting Points with Plasmodium falciparum Transmission-Blocking Potential for Antimalarial Drug Discovery” (PLoS ONE, 2015).
# Where two headings read alike, the source gives them in different places. The campaign covered roughly 13,000 compounds. About 3,200 (25%) showed an effect of 50% or more. The list shows a part of the results.
# Tested on: P. falciparum stage V gametocytes
# Parameters: BacTiter-Glo ATP luminescence viability of purified stage V gametocytes in 384-well plates, per cent inhibition versus DMSO
# Conditions: 48 h, 5 µM, inhibitor
SMILES,% Inhibition,% Inhibition (% Inhibition)
CCOC(=O)c1[nH]c2cc(Cl)cc(Cl)c2c1/C=C/C(=O)Nc1ccc(-c2cnc(NC(C)=O)[nH]2)cc1 [TCMDC-137161],-8.366%,
Cc1cc(N)nc2ccc(CNCCc3ccccc3Br)cc12 [TCMDC-138092],32.49%,
CCCCNCc1ccc(-c2nc(CN(CCCn3ccnc3)C(=O)C3COc4ccccc4O3)cs2)cc1 (stereo not drawn) [TCMDC-141702],64.34%,
O=C(NC1CCCCC1)N(Cc1cccc(-c2ccc(CNC3CCCC3)cc2)c1)C1CCN(Cc2ccccc2)CC1 [TCMDC-140631],106.7%,
CN(C)c1ccc(-c2ccc(C(=O)NC3CCN(Cc4ccccc4F)CC3)s2)cc1 [TCMDC-134368],-72.91%,
COCCn1ccc2c3c(N)nc(N)nc3ccc21 [TCMDC-137263],12.7%,
CN(C)CCCc1cc(NC(=O)Nc2cccc(Cl)c2Cl)ccc1I [TCMDC-139132],-49.28%,
COc1ccc(NC(=O)Nc2ccc(-c3cccc(-c4nc5c(C)cccc5[nH]4)c3)cc2)cc1 [TCMDC-133245],-21.29%,
CCc1ccc(CN2CCC(CNC(=O)c3cc(-c4cccc(F)c4)cs3)C2)cc1 (stereo not drawn) [TCMDC-134432],99.62%,
CCCCCCn1c(Sc2ccc(C#N)c([N+](=O)[O-])c2)nnc1-c1ccc(N(C)C)cc1 [TCMDC-135618],23.6%,
Cc1ccoc1C(=O)Nc1cccc(-c2cccc(-c3nc4ccccc4[nH]3)c2)c1 [TCMDC-136834],-43.19%,
Cc1nc(-c2nc(N3CCOCC3)ncc2-c2ccsc2)sc1C [TCMDC-125356],0.6256%,
Cc1nc(-c2ccc(-c3ccc(C(=O)Nc4ccc5c(c4)C4(CCNCC4)CO5)cc3)c(C)c2)no1 [TCMDC-138993],45.43%,
CC(C)Cn1cc(C2CCN(CCN3CCC(CNC(=O)c4ccc(-c5ccc(C(F)(F)F)cc5)cc4)CC3)CC2)c2ccccc21 [TCMDC-138852],92.78%,
COc1ccc2nccc([C@@H](O)CN3CCC(NC(=O)/C=C/c4ccc(F)c5ccccc45)CC3)c2c1 [TCMDC-141105],-9.775%,
Fc1ccc(Nc2n[nH]c(CNC3CCN(Cc4ccc(Cl)c(Cl)c4)CC3)n2)cc1 [TCMDC-138655],-23.76%,
CNC(=O)c1cc(F)c(F)cc1Nc1nc(Nc2cccc(CS(C)(=O)=O)c2)ncc1Cl [TCMDC-134060],-6.741%,
O=C(c1ccc(-c2cnc3[nH]cc(-c4ccc(C(=O)N5CCOCC5)cc4)c3c2)cc1)N1CCOCC1 [TCMDC-132781],-2.017%,
O=C(Nc1ccc(CN2CCCCC2)cc1)c1ccc(COc2ccc([N+](=O)[O-])cc2)o1 [TCMDC-123727],-23.78%,
CC(C(=O)NC1CCN(c2ccnc(Nc3ccc(F)cc3)n2)C1)c1ccc(Cl)cc1 (stereo not drawn) [TCMDC-133596],19.11%,
CN(c1ccc(NC(=O)Nc2cccc(Cl)c2)cc1)c1ccnc(N)n1 [TCMDC-138782],0.5988%,
COc1ccc(C2CC(=O)C3=C(C2)NC(C)=C(C(=O)OC(C)C)C3c2ccccc2F)cc1OC (stereo not drawn) [TCMDC-124038],37.21%,

SMILES,% Inhibition,% Inhibition (% Inhibition)
CCCCCC(=O)NCC(NCCCNc1cc(=O)c2ccccc2[nH]1)c1cc(Br)cc(Br)c1 (stereo not drawn) [TCMDC-140316],24.17%,
Cc1cc(C(=O)CSc2nc3ccccc3n2-c2ccccc2)c(C)n1C1CCS(=O)(=O)C1 (stereo not drawn) [TCMDC-124855],-17.36%,
CC(=O)Nc1cccc(C(=O)Nc2ccc(-c3ccc(-c4nc5cccc(C)c5[nH]4)s3)cc2)c1 [TCMDC-132143],-2.133%,
O=C(Nc1cccc(-c2cccc(-c3nc4ccccc4[nH]3)c2)c1)NC1CC1c1ccccc1 (stereo not drawn) [TCMDC-133256],,3.053%
CC1=C(C(=O)Nc2cc3cn[nH]c3cc2F)C(c2ccc(Cl)c(NS(C)(=O)=O)c2)CC(=O)N1 (stereo not drawn) [TCMDC-136204],27.6%,
N#Cc1ccc(N(CC(=O)NCCc2ccccc2)CC2CC2)c2ccccc12 [TCMDC-135574],-1.825%,
Cn1nc(-c2cccc(CNC3CCc4ccccc43)c2)c2cnc(NC3CCCC3)nc21 (stereo not drawn) [TCMDC-135030],-10.51%,
CCCCN(C(=O)c1ccccc1Cl)c1nnc(-c2ccccc2C)s1 [TCMDC-125120],-1.012%,
Cc1cc(SC(C)(C)C)cc2c(Cl)c(C(N)=O)cnc12 [TCMDC-135415],114.9%,
COc1cccc(CNCC(C)(C)c2nc(-c3ccc(Cl)c(O)c3)c(-c3ccncc3)[nH]2)c1 [TCMDC-140687],-54.89%,
Cc1ccn2c(N(Cc3ccccc3)C(=O)c3ccc(Cl)c(Cl)c3)c(-c3ccccc3)nc2c1 [TCMDC-141396],-15.83%,
c1ccc(Oc2ccc(Nc3ccnc4cc(-c5cccc(CN6CCOCC6)c5)ccc34)cc2)cc1 [TCMDC-138475],-43.1%,
CCCCC(NCC)c1ccc(OCCOc2ccc(C(CCCC)NCC)cc2)cc1 (stereo not drawn) [TCMDC-137612],115.6%,
Cc1cc(C2CCN(CCCCNC(=O)c3ccc(-c4ccc(C(F)(F)F)cc4)cc3)CC2)c(C)cc1OCCO [TCMDC-138798],-10.99%,
CN1CCN(c2cccc(NC(=O)c3ccc(-c4ccc(C#N)cc4)cc3)c2)CC1 [TCMDC-138669],-26.05%,
Cc1cc(C)c2oc(-c3cccc(NC(=O)c4ccc([N+](=O)[O-])o4)c3C)nc2c1 [TCMDC-123704],43.1%,
Oc1ccccc1CN(CCCN(Cc1ccccn1)Cc1ccccc1O)Cc1ccccn1 [TCMDC-138469],77.52%,
Cl.OCCNc1nc(Nc2cccc(O)c2)nc2ccccc12 [TCMDC-123747],-37.65%,
CC(C)c1ccc(CN2CCC(CNC(=O)c3cc(-c4cccc(C(F)(F)F)c4)cs3)C2)cc1 (stereo not drawn) [TCMDC-134435],101.9%,
COc1ccc(-c2cccc(NC(=O)c3cccc(C#N)c3)c2)cc1CN(C)CCN(C)C [TCMDC-133339],13.46%,
COc1ccc(CN2CCCC(C(=O)c3ccc(C(F)(F)F)cc3)C2)c(O)c1 (stereo not drawn) [TCMDC-124631],43.69%,
O=C(Nc1ccc(OC2CCN(CC3CC3)CC2)c(Cl)c1)c1ccc2ncccc2c1 [TCMDC-134273],41.88%,

SMILES,% Inhibition,% Inhibition (% Inhibition)
CC(Cc1ccc(C(=O)Nc2ccc(CC(C)NCCc3cccc(Cl)c3)cc2)cc1)NCCc1ccc(C(F)(F)F)cc1 (stereo not drawn) [TCMDC-139790],137.5%,
CN(C)CCN1CCN(Cc2ccc(-c3cccc(-c4nc5ccccc5[nH]4)c3)cc2)CC1 [TCMDC-133795],73.83%,
COc1ccc(-c2cccc(NC(=O)c3cccc(Cl)c3)c2)cc1CN1CCNCC1 [TCMDC-132613],106.1%,
CN(Cc1cccc(C#N)c1)C1CCN(c2cc(NC(=O)c3ccc(F)cc3)ccn2)CC1 [TCMDC-134974],-6.144%,
CCCC(=O)Nc1ccc(OCCN(Cc2ccccc2OC(F)(F)F)c2ccc(C(F)(F)F)c(C#N)c2)cc1 [TCMDC-132791],22.95%,
COc1ccc(CNC(=O)c2cnc3c(O)cccc3c2Nc2cccc(NC(=O)c3ccc(-c4ccccc4)cc3)c2)cc1.O=C(O)C(F)(F)F [TCMDC-139611],77.42%,
CC(C)CCN1CCCN(Cc2cccc(NC(=O)c3ccc(Cl)c(Cl)c3)c2)CC1 [TCMDC-141827],68.73%,
Cc1nc(-c2ccc(-c3ccc(C(=O)Nc4ccc(Cl)c(N5CCN(C)CC5)c4)cc3)c(C)c2)no1 [TCMDC-131979],-60.2%,
O=C(NC1CCN(CC2(c3ccccc3)CCCC2)CC1)c1[nH]ncc1Cl [TCMDC-124836],56.38%,
COc1ccc(CNC2CCN(C)CC2)cc1-c1ccc(S(=O)(=O)NC2CCC2)c(F)c1 [TCMDC-132263],28.54%,
OC(CNCc1ccccc1OCc1ccccc1)c1cccc(Cl)c1 (stereo not drawn) [TCMDC-140563],-9.137%,
CNC(=O)c1ccc2nc(C3CC3)n(CC3CCN(S(=O)(=O)c4cccc(Cl)c4)CC3)c2c1 [TCMDC-136189],88.15%,
O=C(Nc1cccc(CN2CCCN(CC3CCCCC3)CC2)c1)c1ccc(Cl)c(Cl)c1 [TCMDC-141818],-34.63%,
CCOc1ccc(C(C)NC(=O)Nc2ccccc2)cc1OCC (stereo not drawn) [TCMDC-123556],52.41%,
Cc1nnc2c(NC(=O)NC3CCCC3)cc3cc(-c4ccc(CN5CCCCC5)cc4)ccc3n12 [TCMDC-136711],3.866%,
N#Cc1ccc(CN2CCCN(Cc3cccc(NC(=O)c4ccc(Cl)c(Cl)c4)c3)CC2)cc1 [TCMDC-141823],-56.24%,
CN(C)CCCNC(=O)c1ccccc1Sc1ccccc1C#N [TCMDC-137689],-3.028%,
NC(=O)C1CCN(Cc2cccc(-c3cccc(-c4nc5ccc(F)cc5[nH]4)c3)c2)CC1 [TCMDC-132686],-35.6%,
COCCn1c(-c2cccc(Cl)c2)nn(-c2ccc([N+](=O)[O-])cc2C#N)c1=S [TCMDC-134719],95.24%,
Oc1ccc2ccccc2c1C=NNc1nc(Nc2ccccc2)nc(N2CCOCC2)n1 [TCMDC-123839],-12.77%,
Cc1ccc(Cc2c(N)nc3nc(N)nc(N)c3c2C)cc1 [TCMDC-138063],9.056%,
COc1cc(NC(=O)/C=C/c2ccccc2OC(F)(F)F)cc(OCCN2CCN(CCN3CCOCC3)CC2)c1 [TCMDC-140929],-8.825%,
